Test results: ChEMBL document CHEMBL1961873, “Compounds: GSK PKIS; Assays: Nanosyn kinase panel” (2012)

How the values were obtained:
[1] = target: Protein kinase C gamma type (Homo sapiens) (UniProt P05129); conditions: at 1 µM;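 note: each value is an averaged percent inhibition of the enzyme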
[2] = target: T1, Protein kinase C iota type (Homo sapiens) (UniProt P41743); conditions: at 0.1 µM
T1 sequence (whole entry): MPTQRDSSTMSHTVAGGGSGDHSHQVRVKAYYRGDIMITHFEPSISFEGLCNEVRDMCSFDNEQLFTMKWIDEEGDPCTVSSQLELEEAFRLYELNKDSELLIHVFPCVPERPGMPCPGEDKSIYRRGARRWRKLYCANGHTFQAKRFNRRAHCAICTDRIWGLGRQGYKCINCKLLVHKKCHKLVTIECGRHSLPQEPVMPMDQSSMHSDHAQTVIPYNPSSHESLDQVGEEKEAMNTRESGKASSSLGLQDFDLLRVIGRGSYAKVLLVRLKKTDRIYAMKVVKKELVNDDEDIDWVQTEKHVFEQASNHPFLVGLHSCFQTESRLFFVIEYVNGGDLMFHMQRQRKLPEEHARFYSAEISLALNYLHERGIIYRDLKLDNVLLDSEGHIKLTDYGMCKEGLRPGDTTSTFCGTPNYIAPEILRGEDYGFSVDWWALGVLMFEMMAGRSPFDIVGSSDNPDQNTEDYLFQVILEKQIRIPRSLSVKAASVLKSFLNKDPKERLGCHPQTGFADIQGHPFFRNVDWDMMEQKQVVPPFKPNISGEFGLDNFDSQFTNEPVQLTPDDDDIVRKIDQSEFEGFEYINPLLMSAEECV

[3] = target: T1, Protein kinase C iota type (Homo sapiens); conditions: at 1 µM
[4] = target: Protein kinase C theta type (Homo sapiens) (UniProt Q04759); conditions: at 0.1 µM
[5] = target: Protein kinase C theta type (Homo sapiens) (UniProt Q04759); conditions: at 1 µM
[6] = target: Protein kinase C beta type (Homo sapiens) (UniProt P05771); conditions: at 0.1 µM
[7] = target: Protein kinase C beta type (Homo sapiens) (UniProt P05771); conditions: at 1 µM
[8] = target: T2, Serine/threonine-protein kinase D1 (Homo sapiens) (UniProt Q15139); conditions: at 0.1 µM
T2 sequence (whole entry): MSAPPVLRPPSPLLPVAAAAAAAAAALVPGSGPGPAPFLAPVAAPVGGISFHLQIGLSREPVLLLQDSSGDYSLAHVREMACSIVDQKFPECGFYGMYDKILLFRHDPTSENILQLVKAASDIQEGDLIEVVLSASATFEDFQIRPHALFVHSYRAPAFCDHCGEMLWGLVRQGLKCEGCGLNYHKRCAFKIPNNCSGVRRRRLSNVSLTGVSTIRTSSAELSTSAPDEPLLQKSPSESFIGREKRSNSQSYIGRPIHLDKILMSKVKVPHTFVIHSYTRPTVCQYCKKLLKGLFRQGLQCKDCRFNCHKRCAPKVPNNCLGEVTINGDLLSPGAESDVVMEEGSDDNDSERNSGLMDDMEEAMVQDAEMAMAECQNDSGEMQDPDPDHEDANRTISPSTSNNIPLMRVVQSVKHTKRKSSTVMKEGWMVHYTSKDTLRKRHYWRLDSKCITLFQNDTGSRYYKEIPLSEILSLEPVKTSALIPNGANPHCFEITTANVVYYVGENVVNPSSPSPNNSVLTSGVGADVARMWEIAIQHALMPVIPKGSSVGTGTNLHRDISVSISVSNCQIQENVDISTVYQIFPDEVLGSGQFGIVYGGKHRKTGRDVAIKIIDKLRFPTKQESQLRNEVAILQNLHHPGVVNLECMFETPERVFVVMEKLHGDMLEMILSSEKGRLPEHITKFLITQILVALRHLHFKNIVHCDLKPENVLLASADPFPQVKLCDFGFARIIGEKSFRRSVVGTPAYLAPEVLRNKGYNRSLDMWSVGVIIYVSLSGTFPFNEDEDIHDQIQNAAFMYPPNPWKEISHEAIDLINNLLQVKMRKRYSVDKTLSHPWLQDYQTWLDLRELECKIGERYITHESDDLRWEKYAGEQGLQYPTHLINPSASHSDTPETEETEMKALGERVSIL

[9] = target: T2, Serine/threonine-protein kinase D1 (Homo sapiens); conditions: at 1 µM
[10] = target: T3, Serine/threonine-protein kinase D2 (Homo sapiens) (UniProt Q9BZL6); conditions: at 0.1 µM;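 note: reported percent inhibition values are means, part of the GSK PKIS kinase panel screen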
T3 sequence (whole entry): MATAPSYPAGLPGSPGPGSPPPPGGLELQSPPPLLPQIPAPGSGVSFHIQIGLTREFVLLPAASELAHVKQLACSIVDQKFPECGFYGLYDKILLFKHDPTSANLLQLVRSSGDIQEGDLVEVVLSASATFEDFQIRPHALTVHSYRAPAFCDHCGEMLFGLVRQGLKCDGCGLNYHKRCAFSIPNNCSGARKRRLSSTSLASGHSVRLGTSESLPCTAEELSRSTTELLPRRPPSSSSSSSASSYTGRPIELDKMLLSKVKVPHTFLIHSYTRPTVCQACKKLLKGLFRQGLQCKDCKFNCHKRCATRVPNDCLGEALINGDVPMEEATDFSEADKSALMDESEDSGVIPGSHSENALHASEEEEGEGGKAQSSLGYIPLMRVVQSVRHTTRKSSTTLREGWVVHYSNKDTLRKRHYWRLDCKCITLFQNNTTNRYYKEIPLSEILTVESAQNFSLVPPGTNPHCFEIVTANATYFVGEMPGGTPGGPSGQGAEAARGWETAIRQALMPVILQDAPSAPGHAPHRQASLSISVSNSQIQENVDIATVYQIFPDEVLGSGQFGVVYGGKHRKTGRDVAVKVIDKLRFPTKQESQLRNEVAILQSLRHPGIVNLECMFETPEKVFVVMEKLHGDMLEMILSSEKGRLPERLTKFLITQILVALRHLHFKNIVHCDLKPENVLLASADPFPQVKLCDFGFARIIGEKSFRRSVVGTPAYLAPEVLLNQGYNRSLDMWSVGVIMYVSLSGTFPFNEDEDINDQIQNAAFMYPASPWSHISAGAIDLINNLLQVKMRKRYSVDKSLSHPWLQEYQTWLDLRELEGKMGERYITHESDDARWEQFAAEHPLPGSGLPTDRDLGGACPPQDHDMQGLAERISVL

Chain of Protein kinase C theta type (Homo sapiens) (Q04759 whole entry, looked up): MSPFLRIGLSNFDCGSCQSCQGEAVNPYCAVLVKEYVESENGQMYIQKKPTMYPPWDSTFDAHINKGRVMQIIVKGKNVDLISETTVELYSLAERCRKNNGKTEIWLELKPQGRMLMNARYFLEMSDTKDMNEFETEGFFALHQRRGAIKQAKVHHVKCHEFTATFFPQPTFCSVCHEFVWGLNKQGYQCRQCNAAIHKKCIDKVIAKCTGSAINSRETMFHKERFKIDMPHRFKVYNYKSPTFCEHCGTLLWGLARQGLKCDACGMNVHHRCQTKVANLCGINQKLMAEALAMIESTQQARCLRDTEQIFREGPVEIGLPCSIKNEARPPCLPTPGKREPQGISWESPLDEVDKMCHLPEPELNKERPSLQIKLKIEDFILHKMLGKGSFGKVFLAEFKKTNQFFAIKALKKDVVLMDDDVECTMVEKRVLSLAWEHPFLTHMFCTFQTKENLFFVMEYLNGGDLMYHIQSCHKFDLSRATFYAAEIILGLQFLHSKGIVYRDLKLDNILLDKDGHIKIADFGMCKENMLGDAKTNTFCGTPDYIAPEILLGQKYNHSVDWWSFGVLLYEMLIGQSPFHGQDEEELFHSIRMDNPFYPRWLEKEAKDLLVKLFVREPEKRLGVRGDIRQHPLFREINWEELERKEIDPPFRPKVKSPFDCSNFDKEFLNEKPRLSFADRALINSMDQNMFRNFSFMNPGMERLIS
Chain of Protein kinase C beta type (Homo sapiens) (P05771 2-671 limits assumed): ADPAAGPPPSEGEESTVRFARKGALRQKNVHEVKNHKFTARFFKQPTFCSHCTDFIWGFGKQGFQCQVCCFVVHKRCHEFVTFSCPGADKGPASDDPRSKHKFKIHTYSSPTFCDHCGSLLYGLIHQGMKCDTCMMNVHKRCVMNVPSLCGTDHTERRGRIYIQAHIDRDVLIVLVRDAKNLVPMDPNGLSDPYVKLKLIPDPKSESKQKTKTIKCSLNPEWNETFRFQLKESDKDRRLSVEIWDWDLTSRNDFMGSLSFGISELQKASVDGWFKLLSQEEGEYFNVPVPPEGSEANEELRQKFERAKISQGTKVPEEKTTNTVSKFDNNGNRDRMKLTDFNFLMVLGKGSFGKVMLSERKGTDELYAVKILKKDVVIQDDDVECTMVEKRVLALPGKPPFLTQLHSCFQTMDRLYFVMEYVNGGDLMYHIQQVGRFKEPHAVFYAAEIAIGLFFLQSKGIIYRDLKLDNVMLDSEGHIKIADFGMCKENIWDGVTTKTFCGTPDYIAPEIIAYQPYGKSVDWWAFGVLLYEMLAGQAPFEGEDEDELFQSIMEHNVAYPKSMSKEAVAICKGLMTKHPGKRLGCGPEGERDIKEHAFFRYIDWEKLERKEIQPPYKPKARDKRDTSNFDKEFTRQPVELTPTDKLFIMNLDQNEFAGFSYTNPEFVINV

| SMILES | inhibition [1] | inhibition [2] | inhibition [3] | inhibition [4] | inhibition [5] | inhibition [6] | inhibition [7] | inhibition [8] | inhibition [9] | inhibition [10] |
| --- | --- | --- | --- | --- | --- | --- | --- | --- | --- | --- |
| COc1cccc(/C=N/Nc2ncnc3c2cnn3-c2cccc(OC)c2)c1 | 6.32% | 1.63% | 1.72% | 1.69% | 4% | 0.47% | 1.93% | 3.52% | 8.09% | 2.74% |
| Fc1ccc(-c2c(-c3ccncc3)nc3n2CCS3)cc1 | 4.08% | 1.39% | 1.01% | 1.55% | 4.99% | 1.11% | 3.63% | -0.81% | 2.14% | -0.29% |
| C[C@@H](Oc1cc(-n2cnc3ccc(OC4CCN(C)CC4)cc32)sc1C(N)=O)c1ccccc1Cl | 4.97% | 1.12% | 2.89% | 3.08% | 9.67% | 1.56% | 8.48% | 0.52% | 3.79% | 0.7% |
| NCc1ccc(-n2c(-c3nonc3N)nc3cnccc32)cc1 | 42.1% | 4.36% | 27.5% | 17.2% | 59.4% | 7.63% | 37.7% | 8.16% | 41% | 8.58% |
| Cc1nnc(-c2ccc(C)c(-c3ccc(C(=O)NCc4ccc(Cl)cc4)cc3)c2)o1 | 3.88% | 2.2% | 0.35% | 1.83% | 3.97% | 1.36% | 3.21% | 1% | 0.36% | 0.28% |
| c1ccc(-c2n[nH]cc2-c2ccnc(-c3ccc(OCCN4CCOCC4)cc3)c2)nc1 | 4% | 3.68% | 4.56% | 0.5% | -0.12% | 3.96% | 3.92% | 10.3% | 66.3% | 16.2% |
| Cc1ccc(C(=O)NC2CCC2)cc1-c1ccc(C(=O)NCC2CC2)cc1 | 0.94% | 2.17% | 2.33% | 0.68% | -0.42% | 0.24% | 0.53% | 2.65% | 3.61% | 2.36% |
| NS(=O)(=O)c1ccc(Nc2cc(-c3ccc(O)c(F)c3)n[nH]2)cc1 | -0.85% | -0.61% | 0.05% | -1.75% | -1.1% | -0.96% | 0.72% | -1.96% | 4.59% | -2.32% |
| Clc1ccc(CNc2nccc(-c3cnn4ncccc34)n2)cc1 | 4.31% | -0.38% | -1.34% | 1.01% | 1.73% | 0.21% | 0.83% | 1.24% | 4.11% | 1.12% |
| CCC(=O)Nc1ccc(C)c(-c2ccc(C(=O)NCC3CC3)cc2)c1 | 2.13% | 0.11% | 0.41% | 1.23% | 1.92% | 0.61% | 1.48% | 2.88% | 2.86% | 1.86% |
| CN(C)CCOc1ccc(-c2cc(-c3ccc4c(c3)CCC4=NO)c(-c3ccncc3)o2)cc1 | 0.02% | -1.87% | -1.84% | -1.06% | -0.42% | -0.72% | 2.28% | -0.39% | 0.79% | 0.89% |
| O=C(Nc1n[nH]c2cc(-c3ccccc3)ccc12)C1CC1 | 1.52% | 2.86% | 3.51% | 2.7% | 1.97% | 1.8% | 3.32% | 4.43% | 5.64% | 4.79% |
| CCS(=O)(=O)c1ccc(OC)c(Nc2ncc(-c3ccccc3Cl)o2)c1 | 5.15% | 0.15% | -1.52% | -0.01% | 2.29% | -0.13% | 2.01% | 1.52% | 1.41% | 1.21% |
| NC(=O)c1cc(-c2ccncc2)cc(-c2ccccc2)c1N | 4.29% | 2.83% | 4.85% | 2.27% | 4.49% | 1.9% | 2.02% | 4.07% | 6.39% | 5.01% |
| Nc1nccc(-c2c(-c3ccc(F)cc3)ncn2C2CCC(O)CC2)n1 (stereo not given) | 2.37% | 1.25% | 0.01% | -0.81% | 0.4% | 1.56% | 16.3% | 0.14% | 18.5% | 0.03% |
| CS(=O)(=O)CCNCc1cc(-c2cc3c(Nc4ccc(OCc5cccc(F)c5)c(Cl)c4)ncnc3s2)cs1 | 0.58% | 1.33% | 1.53% | 2.91% | 4.44% | 0.62% | 2% | 4.69% | 8.12% | 4.1% |
| CN(C)CCCNc1nccc(-c2c(-c3ccc(F)cc3)nn3cc(C(F)(F)F)ccc23)n1 | 4.68% | 0.91% | 2.26% | 0.23% | 0.19% | 0.57% | 3.33% | -1.67% | 0.04% | -1.36% |
